Common to all, as to test: NCI-60 one-dose screen, 48 h (100 = growth as untreated, 0 = no growth, -100 = all killed)
Holding throughout (settings): 10 µM unless noted

The test system of assay [1] is SR leukemia.
For assay [2], the system named is RPMI-8226 leukemia.
Assay [3] concerns OVCAR-8 ovarian.
Assay [4] deals with OVCAR-5 ovarian.
The test system of assay [5] is OVCAR-4 ovarian.
The test system of assay [6] is SK-OV-3 ovarian.
Assay [7] relates to IGROV1 ovarian.
The test system of assay [8] is OVCAR-3 ovarian.
Assay [9] relates to HS 578T breast.
The subject of assay [10] is NCI/ADR-RES ovarian.
In assay [11] the test system is T-47D breast.
In assay [12] the test system is BT-549 breast.
Assay [13] concerns SW-620 colon.
Assay [14] concerns MCF7 breast.
Assay [15] has as its system HCT-116 colon.
Assay [16] relates to HCC-2998 colon.
For assay [17], the system named is KM12 colon.
In assay [18] the test system is MDA-MB-435 melanoma.

The panel holds about 83,000 compounds, 20% with a hit somewhere; the sample as a whole holds those more often.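 Single-concentration screen, 48 h exposure, 96-well plates. Endpoint: percent growth. Below 10 = active.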 Unmarked numbers belong to inactive results. Activity calls are given as the source filed them.

For `COc1ccc(-c2ccc(-c3ccc(C(=N)N)cn3)s2)cc1`, the growth in assay [1] was 3.22% (active); in [2], 20.1%; in [3], 65.2%; in [4], 92.5%; in assay [5] it was 113%; in assay [6], 90.6%. In addition, the growth was 89% in assay [7]; 83.9% in [8]; 97.4% in assay [9]; 101% in [10]; 74.3% in assay [11]; 88.1% in assay [12]. For the same compound, the growth in assay [13] was 8.29% (active); in [14] it was 44.1%; in assay [15] it was -20.8% (active); in assay [16], 81.3%; in assay [17], 61.6%.

Take `Cn1cc(-c2ccc3cc(-c4ccc(CC(=O)Nc5cc(C(C)(C)C)on5)cc4)cnc3c2)cn1`: the growth in assay [1] was 3.71% (active); in assay [2], 19.6%; in [3], 20.4%; in assay [4] it was 56.7%; in assay [5], -21.9% (active); in [6], 5.31% (active). Further, the growth is 3.11% (active) in assay [7]; 48.9% in assay [8]; 9.69% (active) in assay [9]; 33.1% in [10]; 34.5% in [11]; 33% in [12]. Besides, the growth in assay [13] was 12.8%; in [14] it was 40.8%; in assay [15], 9.3% (active); in assay [16] it was 57.8%; in assay [17], 9.57% (active).

For `O=C1OCC2=C1C(c1cccc(C(F)(F)F)c1)c1cc3c(cc1N2CCO)OCO3` (stereo not drawn), the growth is 15.7% in assay [1]; 21% in [2]; 23.3% in [3]; 55% in [4]; 58.1% in assay [5]; 27.9% in [6]. Further, the growth in assay [7] was 37.2%; in assay [8], -5.02% (active); in assay [9] it was 31.4%; in assay [10] it was 25%; in assay [11], 28%; in [12], 55%. Further, the growth is -44.1% (active) in assay [18]; 20.9% in assay [14]; 21.4% in assay [15]; 69.9% in [16]; 24.9% in [17].

For `C/C(=N\Nc1nc(C)cs1)c1cc2ccccc2o1`, the growth was 109% in [1]; 88.5% in assay [2]; 93.3% in assay [3]; 103% in assay [4]; 94.2% in [5]; 105% in assay [6]. The growth in assay [7] is 75.8%; in [8] it was 94.1%; in assay [9], 88.8%; in assay [10], 102%; in assay [11], 21.4%; in [12], 99.3%. Besides, the growth was 105% in assay [18]; 74.2% in assay [14]; 79.3% in assay [15]; 112% in assay [16]; 95.5% in assay [17].

For the compound `CCOc1ccc(/C=N\N=C\c2ccc(OCC)cc2)cc1`, the growth was 64.3% in assay [1]; 107% in [2]; 74.5% in assay [3]; 76.9% in assay [4]; 94.1% in assay [5]; 101% in assay [6]. Further, the growth in assay [7] is 78.5%; in assay [8] it was 114%; in assay [9], 106%; in assay [10], 78.1%; in assay [11] it was 94.7%; in assay [12], 87.7%. For the same compound, the growth in assay [18] was 109%; in assay [14] it was 67.5%; in assay [15] it was 45.5%; in [16], 98%; in assay [17], 98.1%.

For `CCOC(=O)N1CCN(S(=O)(=O)c2oc(-c3ccc(Cl)cc3)nc2C#N)CC1`, the growth is 4.64% (active) in [1]; 67.3% in [2]; 70.8% in [3]; 106% in [4]; 103% in assay [5]; 102% in assay [6]. Besides, the growth in assay [7] was 87.9%; in assay [8] it was 32.2%; in [9], 102%; in [10] it was 102%; in assay [11], 65.4%; in [12], 92.2%. Moreover, the growth in assay [13] was -49% (active); in assay [14], 62.2%; in assay [15] it was 14.1%; in assay [16] it was 104%; in [17] it was 108%.

For `CCOC(=O)c1n[nH]n2c1nc(=O)c1cnn(C)c12`, the growth in [1] was 85.3%; in assay [2] it was 101%; in assay [3] it was 102%; in assay [4], 112%; in [5], 102%; in [6] it was 101%. The growth in [7] was 108%; in assay [8], 101%; in assay [9], 105%; in assay [10] it was 103%; in assay [11], 96.5%; in [12], 133%. Further, the growth in assay [13] is 108%; in [14] it was 92.8%; in [15], 114%; in assay [16], 100%; in assay [17] it was 95.7%.

Turning to `CCOC(=O)n1cc(-c2nonc2-c2cn(C)c3ccccc23)c2ccccc21`, the growth in assay [1] is 19.7%; in assay [2], 38.9%; in assay [3], 51.6%; in assay [4] it was 55.6%; in assay [5] it was 59.9%; in [6], 45%. Further, the growth in [7] was 46.8%; in [8], 25.1%; in assay [9], 29.3%; in assay [10] it was 15.2%; in assay [11], 40.6%; in [12], 55.3%. The growth in assay [13] is 18.8%; in assay [14] it was 21.6%; in [15], 22.3%; in assay [16], 60.9%; in assay [17], 29.1%.

As to `COc1ccc(/C=C/C(=O)c2ccc(NC(=O)CSc3nnc(-c4cc(-c5ccccc5)nc5ccccc45)n3-c3ccccc3)cc2)cc1`, the growth in assay [1] is 79.7%; in [2] it was 96.6%; in [3], 93.5%; in assay [4], 93.4%; in assay [5], 96%; in assay [6], 109%. The growth was 111% in assay [7]; 102% in assay [8]; 93.1% in assay [9]; 97.1% in assay [10]; 80.3% in assay [11]; 96.3% in assay [12]. Further, the growth in assay [18] was 97.9%; in [14], 93.7%; in assay [15], 98.7%; in assay [16], 107%; in assay [17] it was 89.5%.

The record behind these values is PubChem BioAssay (NCI).
